The values below come from PubChem BioAssay (NCATS).

Inconclusive results are not listed. The source made the active and inactive calls. Calls follow the shape of the full dose curve.

This assay is described as follows: qHTS Assay for Lipid Storage Modulators (AID 1519). As to activity change, negative = inhibition: % is scaled to controls: 0 for no effect and ±100 for the full control effect. The note with it: Drosophila S3 cells, BODIPY lipid droplet/cell ratio, laser cytometry, cells loaded with oleic acid. From the text: NIH Molecular Libraries Probe Production Centers Network [MLPCN]
NIH Chemical Genomics Center [NCGC]
Assay Submitter (PI): Beller, Mathias; Max-Planck-Institut fur Biophysikalische Chemie
NCGC Assay Overview: Storing lipids as a reservoir for energy or the anabolism of elementary metabolites is a common feature of probably all cells and is conserved from bacteria to humans. The universal cellular lipid storage organelle is the so-called lipid storage droplet (LD). Although ubiquitous, LDs share a simple structure composed of a hydrophobic core that harbors the storage lipids, which is shielded by a droplet-specific phospholipid monolayer to which proteins are attached. The current model of LD biogenesis involves an incorporation of the lipid core into the membrane leaflets of the endoplasmic reticulum (ER) followed by a subsequent budding-like maturation of a LD, which ultimately pinches off. Once released, LD volume can increase by localized lipogenesis or fusion of existing droplets. Storage lipids are re-mobilized enzymatically by lipase activity. Lipase regulation in the adipocyte is heavily studied and involves multiple components including catecholamine signaling, the LD-associated proteins Perilipin and comparative gene identification-58 (CGI-58) and at least two lipases named hormone sensitive lipase (HSL) and adipocyte triglyceride lipase (ATGL). LD regulation outside of the adipocyte is poorly understood and only few components are known. However, there is an urgent need to learn more about ectopic fat depots as mislocalized storage of lipids, for example in the liver or muscle, is an eminent health problem associated with insulin resistance or the metabolic syndrome. We developed a laser-scanning cytometer assay to enable 1,536-well screening and combined the results of the small molecules screen with an RNAi database based on lipid storage.
NCGC Assay Protocol Summary:
We dispensed 4 uL of cells at 1.25 x 10^6 cells/mL into LoBase Aurora COC 1,536-well plates (black walled, clear bottom) with a bottle-valve solenoid-based dispenser (Aurora) to obtain 5,000 cells/well. Triacsin C (Sigma-Aldrich T-4540), an inhibitor of long-chain fatty acyl CoA synthetase that blocks synthesis of triglycerides, was used as a positive control for lipid under-storage. A total of 23 nL of compound solution of different concentrations were transferred to the assay plates using a Kalypsys pin tool equipped with a 1,536-pin array containing 10-nL slotted pins (FP1S10, 0.457-mm diameter, 50.8 mm long; V&P Scientific). One microliter of oleic acid (400 uM) was added, and the plate was lidded with stainless steel rubber gasket lined lids containing pinholes. […] Fluorescence was detected by excitation of the fluorophores with a 488-nm laser on an Acumen Explorer (TTP Lab Tech). The total intensity in channel 1 (500-530 nm) reflected lipid droplet accumulation. […] The ratio of the total intensity in PMT channel 1 over total intensity of channel 3 was also calculated. Percent activity was computed relative to an internal control (100% inhibited lipid droplet deposition due to the presence of 20 uM Triacsin C), which was added to 32 wells/plate.
On the technique in general: Quantitative high-throughput screening tests each substance at several concentrations.

The mark [1] stands for this setting: measured here: cell count channel max response.
Where [2] appears, read: measured here: lipid channel max response.

As to `O=C(/C=C\c1ccc(O)c(O)c1)O[C@@H]1C[C@](O)(C(=O)O)C[C@@H](O)[C@@H]1O`, for the setting “at 25.7 µM (top of the series)”, the activity change, negative = inhibition is 2.29% (inactive). Also, the max response is, setting by setting: under setting [1], 1.17%; under setting [2], 3.23%.
On the same counts, the results for `NC[C@@H]1O[C@@H](O[C@H]2[C@H](O)[C@H](O[C@@H]3O[C@H](CO)[C@@H](O)[C@H](N)[C@@H]3O)[C@@H](N)C[C@H]2N)[C@H](N)C[C@@H]1O` are -2.29% (inactive), -4.83% and -6.77%.
On to `CC(C)n1c(/C=C\[C@@H](O)C[C@@H](O)CC(=O)O)c(-c2ccc(F)cc2)c2ccccc21`, for which the activity change, negative = inhibition (at 25.7 µM (top of the series)) was -2.74% (inactive). Also, the max response reads like this: under setting [1], -6.17%; under setting [2], -6.63%.
For `COc1ccc(-c2cc(=O)c3c(O)c(OC)c(OC)c(OC)c3o2)cc1OC`, the activity change, negative = inhibition (at 57.5 µM (top of the series)) was -11% (inactive). Moreover, the max response was -6.36% under setting [1] and -17.8% under setting [2].
Take `COc1ccc(-c2coc3cc(O)ccc3c2=O)c(OC)c1O`: for the setting “at 57.5 µM (top of the series)”, the activity change, negative = inhibition was -3.58% (inactive). Also, the max response is, setting by setting: under setting [1], 12.3%; under setting [2], 2.49%.
With `CC(=O)OC1CC2C(C)(C)C(=O)C=C[C@]2(C)C2CC[C@@]3(C)C(c4ccoc4)OC(=O)C4O[C@@]43[C@]12C` (some centres not stated), the activity change, negative = inhibition (at 57.5 µM (top of the series)) is -1.71% (inactive). For the same compound, the max response under setting [1] came out at 11.5% and the max response under setting [2] is 11.5%.
`CC(=O)OC1CC2C(C)(C)C(O)C=C[C@@]2(C)C2CC[C@@]3(C)C(c4ccoc4)OC(=O)C4OC43[C@]12C` (some centres not stated): under “at 57.5 µM (top of the series)”, the activity change, negative = inhibition is 8.59% (inactive). Also, the max response was determined as 21.3% under setting [1] and 29.9% under setting [2].
With `NC1=NCCN1CC(=O)O`, the activity change, negative = inhibition (at 57.5 µM (top of the series)) is 4.53% (inactive). Besides, the max response worked out at 1.34% under setting [1] and 10.9% under setting [2].
Turning to `COC(=O)c1cc(=O)c(O)c2c(O)c(O)ccc2c1`, where the note is “at 57.5 µM (top of the series)”, the activity change, negative = inhibition was -1% (inactive). Further, the max response is -7.53% under setting [1] and -9.52% under setting [2].
On the same counts, the results for `COC(=O)CCC(C)C1CCC2C3CC[C@H]4CC(O)CC[C@@]4(C)C3CC(O)[C@]12C` (some centres not stated) are 1.15% (inactive), -3.87% and -3.09%.
As to `Cc1cn(C2CC(N=[N+]=[N-])C(CO)O2)c(=O)[nH]c1=O` (configuration not stated), the activity change, negative = inhibition (at 57.5 µM (top of the series)) is 9.63% (inactive). The max response reads like this: under setting [1], 4.71%; under setting [2], 18.1%.
Take `NC(Cn1ccc(=O)c(O)c1)C(=O)O` (configuration not stated): the activity change, negative = inhibition (at 57.5 µM (top of the series)) was 3.76% (inactive). For the same compound, the max response was 3.01% under setting [1] and 10.8% under setting [2].
Consider `CC1=C(/C=C/C(C)=C/C=C/C(C)=C/C=C/C=C(C)/C=C/C=C(C)/C=C/C2=C(C)C(=O)C(O)CC2(C)C)C(C)(C)CC(O)C1=O` (configuration not stated), for which the activity change, negative = inhibition (at 57.5 µM (top of the series)) is 2.55% (inactive). For the same compound, the max response under setting [1] was 25.7% and the max response under setting [2] worked out at 27.4%.
On the same counts, the results for `CC(=O)OC1CC2C(C)(C)C(O)CCC2(C)C2CC[C@]3(C)C(=CC(=O)OC3c3ccoc3)C12C` (some centres not stated) are -0.0065% (inactive), -9.39% and -0.419%.
